The values that follow come from PubChem BioAssay.

Experiment [1] in a line: antimalarial activity against Dd2 strain (AID 2302;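 active means growth inhibition above 50% at the single 2 µM test dose, taken to imply half-maximal potency below 2 µM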;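 further: 0% = DMSO untreated growth and 100% = chloroquine plus artemisinin killed control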). The conditions noted are these: P. falciparum Dd2 in RBCs, LDH growth readout, 72 h; at 2 µM; hits give high values.
Experiment [2] can be described thus: human hepatoma cell viability loss – ATP luminescence, cytotoxicity control for P. falciparum antimalarial project, primary screen (AID 2303;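 active means inhibition above 50%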;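 further: 0% = DMSO wells and 100% = digitonin-killed cells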). The note with it: HepG2 viability, 24-48 h, at 10 µM, hits give high values.
For experiment [3], the target named is L-lactate dehydrogenase (Plasmodium falciparum (isolate CDC / Honduras)) (UniProt Q27743). Briefly: PfLDH activity inhibition – cell lysate, 3D7 strain, counter-screen for P. falciparum growth inhibition project (AID 2304).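 Further: 0% = vehicle and 100% = reference inhibitor.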 The note with it: P. falciparum 3D7 crude extract, LDH APAD/NBT absorbance; at 2 µM; hits give high values. In general terms: Counterscreens check selectivity or assay interference.
Chain of L-lactate dehydrogenase (Plasmodium falciparum (isolate CDC / Honduras)) (Q27743 whole entry, looked up): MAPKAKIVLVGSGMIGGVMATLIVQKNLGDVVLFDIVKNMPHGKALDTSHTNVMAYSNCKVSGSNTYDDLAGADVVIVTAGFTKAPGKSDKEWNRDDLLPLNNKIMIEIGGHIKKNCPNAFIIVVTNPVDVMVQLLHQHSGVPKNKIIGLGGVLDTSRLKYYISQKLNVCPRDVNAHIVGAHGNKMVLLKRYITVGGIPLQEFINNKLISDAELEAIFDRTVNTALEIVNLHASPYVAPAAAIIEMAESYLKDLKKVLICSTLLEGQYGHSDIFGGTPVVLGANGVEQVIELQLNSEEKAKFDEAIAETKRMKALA

The nature of experiment [4]: inhibition of 3D7 malaria parasite growth – strain 3D7 (AID 2306).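 Further: 0% = DMSO wells and 100% = chloroquine plus artemisinin control wells.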 The conditions noted are these: P. falciparum 3D7 erythrocytic growth, LDH absorbance, 72 h; at 2 µM; hits give high values.
Experiment [5] concerns the target Calcium-dependent protein kinase 1 (Plasmodium falciparum (isolate 3D7)) (UniProt P62344). Briefly: PfCDPK1 kinase inhibitors, biochemical, TCAMS library (AID 1159585; cut-off not given, nearly all actives have IC50 up to about 0.98 µM;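 further: inhibitors leave more ATP so luminescence rises with inhibition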). The note with it: recombinant PfCDPK1, Kinase-Glo ATP depletion luminescence.
In experiment [6] the target is Plasmodium falciparum protein kinase 6 (PK6, PF3D7_1337100) (UniProt Q8IDW1). Briefly: PfPK6 kinase inhibitors, biochemical, TCAMS library (AID 1159586). The conditions noted are these: recombinant PfPK6, Kinase-Glo ATP depletion luminescence. In general terms: In Kinase-Glo more light means more ATP remaining.
Chain of Plasmodium falciparum protein kinase 6 (PK6, PF3D7_1337100) (Q8IDW1 1-305): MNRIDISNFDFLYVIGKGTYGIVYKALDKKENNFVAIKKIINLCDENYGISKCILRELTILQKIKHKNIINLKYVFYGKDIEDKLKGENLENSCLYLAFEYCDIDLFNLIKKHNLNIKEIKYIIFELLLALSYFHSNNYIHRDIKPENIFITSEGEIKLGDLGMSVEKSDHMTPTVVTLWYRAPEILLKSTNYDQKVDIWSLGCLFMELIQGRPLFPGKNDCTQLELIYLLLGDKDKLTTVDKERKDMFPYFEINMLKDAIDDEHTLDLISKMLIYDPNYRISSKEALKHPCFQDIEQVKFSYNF
For experiment [7], the target named is Protein kinase 7 (PK7), Plasmodium falciparum 3D7 (PF3D7_0213400) (UniProt Q7YTF7). Briefly: inhibition of Plasmodium PK7 catalytic activity – biochemical, TCAMS antimalarial set, Kinase-Glo luminescence (AID 1159587). The note with it: recombinant PfPK7, Kinase-Glo ATP depletion luminescence.
Chain of Protein kinase 7 (PK7), Plasmodium falciparum 3D7 (PF3D7_0213400) (Q7YTF7 1-343): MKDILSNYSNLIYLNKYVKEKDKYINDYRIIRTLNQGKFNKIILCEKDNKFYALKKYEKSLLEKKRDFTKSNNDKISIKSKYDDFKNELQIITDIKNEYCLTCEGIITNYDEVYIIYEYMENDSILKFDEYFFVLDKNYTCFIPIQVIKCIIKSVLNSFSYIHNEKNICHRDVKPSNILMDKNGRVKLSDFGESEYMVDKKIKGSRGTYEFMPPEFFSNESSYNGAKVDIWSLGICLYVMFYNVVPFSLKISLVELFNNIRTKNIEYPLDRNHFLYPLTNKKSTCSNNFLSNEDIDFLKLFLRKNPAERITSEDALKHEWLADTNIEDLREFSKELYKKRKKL
For experiment [8], the target named is Calcium-dependent protein kinase 4 (Plasmodium falciparum (isolate 3D7)) (UniProt Q8IBS5). Briefly: PfCDPK4 kinase inhibitors, biochemical, TCAMS library (AID 1159588; cut-off not given, nearly all actives have IC50 up to about 0.91 µM). The note with it: recombinant PfCDPK4, Kinase-Glo ATP depletion luminescence.
Chain of Calcium-dependent protein kinase 4 (Plasmodium falciparum (isolate 3D7)) (Q8IBS5 whole entry, looked up): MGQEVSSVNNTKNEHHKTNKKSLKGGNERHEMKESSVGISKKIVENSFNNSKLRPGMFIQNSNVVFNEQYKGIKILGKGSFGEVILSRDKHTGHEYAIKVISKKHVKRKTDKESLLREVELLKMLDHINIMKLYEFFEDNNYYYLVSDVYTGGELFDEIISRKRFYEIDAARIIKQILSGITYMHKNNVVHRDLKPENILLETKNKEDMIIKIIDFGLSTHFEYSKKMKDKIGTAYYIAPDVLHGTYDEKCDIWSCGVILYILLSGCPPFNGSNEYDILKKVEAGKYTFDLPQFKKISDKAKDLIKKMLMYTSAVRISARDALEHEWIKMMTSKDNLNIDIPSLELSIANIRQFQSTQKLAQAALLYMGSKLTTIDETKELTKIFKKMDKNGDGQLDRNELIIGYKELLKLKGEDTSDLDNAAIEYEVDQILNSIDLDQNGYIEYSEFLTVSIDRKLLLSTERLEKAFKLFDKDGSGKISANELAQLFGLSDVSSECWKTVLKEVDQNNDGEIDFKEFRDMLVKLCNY

Values without a mark were called inactive. For part of these data: Potency and affinity values are given separately. Calls of active or inactive are those of the source. Unless noted, how the calls were made is not given here.

Chain of Calcium-dependent protein kinase 1 (Plasmodium falciparum (isolate 3D7)) (P62344 whole entry, looked up): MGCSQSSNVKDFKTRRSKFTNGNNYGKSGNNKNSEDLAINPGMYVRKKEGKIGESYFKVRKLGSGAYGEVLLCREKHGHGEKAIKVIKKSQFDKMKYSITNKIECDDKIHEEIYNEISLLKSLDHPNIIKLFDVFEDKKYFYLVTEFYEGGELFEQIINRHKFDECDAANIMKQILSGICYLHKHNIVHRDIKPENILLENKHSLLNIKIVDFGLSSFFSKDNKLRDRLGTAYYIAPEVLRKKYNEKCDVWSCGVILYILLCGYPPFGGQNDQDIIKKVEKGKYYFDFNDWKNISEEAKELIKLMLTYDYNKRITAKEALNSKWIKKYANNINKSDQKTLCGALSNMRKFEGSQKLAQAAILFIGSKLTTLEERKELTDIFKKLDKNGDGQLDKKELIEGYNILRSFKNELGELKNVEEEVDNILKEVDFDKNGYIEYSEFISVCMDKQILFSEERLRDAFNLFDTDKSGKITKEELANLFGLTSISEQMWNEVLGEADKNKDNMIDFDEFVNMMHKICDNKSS

A word on the inhibition: it is the drop in the measured response relative to a control, in per cent. For the compound `O=[N+]([O-])c1cc(C(c2ccc(O)c([N+](=O)[O-])c2)C(Cl)(Cl)Cl)ccc1O`, the growth inhibition was 98% (active) in experiment [1] and 93% (active) in experiment [4]. For the same compound, the inhibition is 2% in experiment [2] and 3% in experiment [3]. In addition, the result in experiment [5], in experiment [6], in experiment [7] and in experiment [8] was inactive.
With `CN(C)c1ccc2nc(N)nc(N)c2c1Cl`, the growth inhibition was -1% in experiment [1] and 98% (active) in experiment [4]. Besides, the figures for the inhibition in experiment [2] and in experiment [3] were 68% (active) and 2%, respectively. For the same compound, the result in experiment [5], in experiment [6], in experiment [7] and in experiment [8] was inactive.
Regarding `CC(C)(C)c1ccc2nc(-c3ccc(C(=O)NCc4cccc(C(F)(F)F)c4)cc3)[nH]c2c1`, the growth inhibition was 26% in experiment [1] and 98% (active) in experiment [4]. Besides, the inhibition in experiment [2] was 9%; in experiment [3] it was -1%. Moreover, the result in experiment [5], in experiment [6], in experiment [7] and in experiment [8] was inactive.
Consider `COc1ccc(CNCc2ccc(-c3ccc(CNCCc4ccccc4)cn3)cc2)cn1`, for which the figures for the growth inhibition in experiment [1] and in experiment [4] were 44% and 97% (active), respectively. Also, the figures for the inhibition in experiment [2] and in experiment [3] were 16% and 1%, respectively. The outcome in experiment [5], in experiment [6], in experiment [7] and in experiment [8] was inactive.
With `O=C(NCc1ccc(Cl)c(Cl)c1)c1ccc(C2CCCN(Cc3ccc4nc[nH]c4c3)C2)cc1` (stereo not drawn), the growth inhibition is 83% (active) in experiment [1] and 100% (active) in experiment [4]. Also, the inhibition in experiment [2] is 9%; in experiment [3] it was 3%. Besides, the result in experiment [5], in experiment [6], in experiment [7] and in experiment [8] was inactive.
Turning to `Cc1ccc(O)cc1Nc1ccnc2cc(-c3ccncc3)ccc12`, the growth inhibition was 84% (active) in experiment [1] and 100% (active) in experiment [4]. The inhibition in experiment [2] is 16%; in experiment [3], 6%. For the same compound, the outcome in experiment [5], in experiment [6], in experiment [7] and in experiment [8] was inactive.
On to `CC1(C)N=C(N)N=C(N)N1c1cccc(C(F)(F)F)c1`, for which the growth inhibition is 68% (active) in experiment [1] and 95% (active) in experiment [4]. Besides, the inhibition in experiment [2] is 60% (active); in experiment [3], 0%. In addition, the result in experiment [5], in experiment [6], in experiment [7] and in experiment [8] was inactive.
As to `COc1ccc(CNCc2ccc(-c3cccc(-c4nc5ccccc5[nH]4)c3)cc2)cc1`, the growth inhibition in experiment [1] was 85% (active); in experiment [4], 101% (active). In addition, the inhibition in experiment [2] was 57% (active); in experiment [3] it was -3%. Also, the outcome in experiment [5], in experiment [6], in experiment [7] and in experiment [8] was inactive.
On to `Cn1nc(C(F)(F)F)c(-c2ccc(Br)cc2)c1NC(=O)Cc1ccccc1F`, for which the growth inhibition was 100% (active) in experiment [1] and 102% (active) in experiment [4]. Moreover, the inhibition was 6% in experiment [2] and -1% in experiment [3]. Also, the result in experiment [5], in experiment [6], in experiment [7] and in experiment [8] was inactive.
On to `Cc1cccc2[nH]c(-c3ccc(-c4ccc(CN5CCCC(O)C5)cc4)s3)nc12` (stereo not drawn), for which the figures for the growth inhibition in experiment [1] and in experiment [4] were 29% and 101% (active), respectively. Also, the inhibition in experiment [2] was 38%; in experiment [3], -1%. The result in experiment [5], in experiment [6], in experiment [7] and in experiment [8] was inactive.
Consider `CC(C(=O)N1CCCC1)N1CCN(C(c2ccccc2)c2ccccc2)CC1` (stereo not drawn), for which the values for the growth inhibition in experiment [1] and in experiment [4] were 56% (active) and 82% (active), respectively. Also, the inhibition in experiment [2] is -2%; in experiment [3] it was 3%. Also, the result in experiment [5], in experiment [6], in experiment [7] and in experiment [8] was inactive.
On to `CC(C)CCNc1nc(NCc2ccccc2)c2cc(O)ccc2n1`, for which the values for the growth inhibition in experiment [1] and in experiment [4] were 92% (active) and 103% (active), respectively. Also, the inhibition is 25% in experiment [2] and 3% in experiment [3]. For the same compound, the outcome in experiment [5], in experiment [6], in experiment [7] and in experiment [8] was inactive.
In the case of `Fc1ccc2nc(-c3cccc(-c4ccc(CNCc5cnn(-c6ccccc6)n5)cc4)c3)[nH]c2c1`, the growth inhibition was 22% in experiment [1] and 98% (active) in experiment [4]. Besides, the inhibition in experiment [2] is 18%; in experiment [3] it was -3%. Further, the outcome in experiment [5], in experiment [6], in experiment [7] and in experiment [8] was inactive.
On to `CC(C)C(C(=O)n1cc2c(ccc3nc(N)nc(N)c32)n1)C(C)C`, for which the growth inhibition was 49% in experiment [1] and 98% (active) in experiment [4]. The inhibition in experiment [2] is 58% (active); in experiment [3], -6%. The outcome in experiment [5], in experiment [6], in experiment [7] and in experiment [8] was inactive.
Consider `O=C(/C=C/c1ccc(Cl)c(Cl)c1)NCCCCCCN1CCCN(C(=O)Nc2ccc(F)c(Cl)c2)CC1`, for which the figures for the growth inhibition in experiment [1] and in experiment [4] were 1% and 98% (active), respectively. Besides, the inhibition in experiment [2] was 30%; in experiment [3], 0%. The result in experiment [5], in experiment [6], in experiment [7] and in experiment [8] was inactive.
`c1ccc(C23N=C(Nc4nc5ccccc5[nH]4)NC2(c2ccccc2)NC(Nc2nc4ccccc4[nH]2)=N3)cc1` (stereo not drawn): the values for the growth inhibition in experiment [1] and in experiment [4] were 89% (active) and 97% (active), respectively. The inhibition in experiment [2] is 2%; in experiment [3], 3%. Also, the outcome in experiment [5], in experiment [6], in experiment [7] and in experiment [8] was inactive.
`CCc1ccc(NC(=O)C=NN=C(N)N)cc1`: the growth inhibition in experiment [1] is 3%; in experiment [4] it was 100% (active). Also, the inhibition in experiment [2] is 13%; in experiment [3] it was -2%. The outcome in experiment [5], in experiment [6], in experiment [7] and in experiment [8] was inactive.
In the case of `CNC(=O)/C=C/c1cc(NC(=O)Nc2cc(C)nc3c(F)cccc23)ccc1OC`, the growth inhibition is 70% (active) in experiment [1] and 98% (active) in experiment [4]. Besides, the inhibition in experiment [2] was -3%; in experiment [3], 2%. The result in experiment [5], in experiment [6], in experiment [7] and in experiment [8] was inactive.
Regarding `COc1ccc(Cl)cc1N1CCN(CCCNC(=O)c2ccc(-c3nc4ccncc4[nH]3)c(Br)c2)CC1`, the figures for the growth inhibition in experiment [1] and in experiment [4] were 15% and 86% (active), respectively. The inhibition in experiment [2] was 5%; in experiment [3], 4%. In addition, the outcome in experiment [5], in experiment [6], in experiment [7] and in experiment [8] was inactive.
With `CCN(CCCN1CCCCC1)c1cc(C)nc(Nc2ccc3c(c2)CCC3)n1`, the growth inhibition is 93% (active) in experiment [1] and 100% (active) in experiment [4]. Further, the results for the inhibition in experiment [2] and in experiment [3] were 32% and 5%, respectively. The result in experiment [5], in experiment [6], in experiment [7] and in experiment [8] was inactive.
`O=C(/C=C/c1ccc(CNCCN2CCOCC2)cc1)NCCc1ccccc1`: the growth inhibition in experiment [1] is 3%; in experiment [4], 94% (active). Moreover, the inhibition in experiment [2] is 9%; in experiment [3] it was -2%. The result in experiment [5], in experiment [6], in experiment [7] and in experiment [8] was inactive.
